An excerpt weighted towards active compounds, which were near 2.4% of everything screened.
D2 PAM-1: positive allosteric modulators of human D2 dopamine receptor; HEK293 T-REx D2, calcium flux, EC20 dopamine potentiation; P14416; 0.34% of 340,000 active; potentiation, % at 10 µM; AID 485347;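 active means potentiation over 3 SD above the plate norm, cut at about 30% in these data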
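Potentiation of an EC20 dopamine calcium response measured kinetically over 180 s, after a preceding 180 s compound-only read flagging agonists. Cells: inducible Hek293 Trex D2 line, 4000/well, cultured overnight at 30 C before dye loading.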
D2 antag: antagonists of human D2 dopamine receptor. HEK293 TREx D2 cells, calcium flux, dopamine EC80. inhibition, % at 10 µM. 2% of 340,000 active; in the data active means inhibition above about 30%; inactive means below that, where a call was filed
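Overnight-induced (tetracycline, 30 C) HEK293 T-REx cells carrying force-coupled D2 receive a no-wash calcium dye, then compound, then EC80 dopamine at 180 s; signals are read kinetically throughout.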
D2 ag-1: agonists of human D2 dopamine receptor (beta-arrestin); P14416; 0.084% of 360,000 active; AID 624465; activation, % (test concentration not listed); DiscoveRx PathHunter D2 beta-arrestin, luminescence, 90 min; 100% = 57 uM dopamine signal; in the data active means activation above about 40%; inconclusive means between about 15% and that limit
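Agonist mode: compounds alone added to overnight-plated D2 PathHunter cells for 90 min at 37 C, with 57 uM final dopamine (EC100) defining full response. Beta-arrestin recruitment detected by chemiluminescent reagent, read after 1 h at ambient temperature.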
D2 PAM-2: human D2 receptor positive allosteric modulation; DiscoveRx D2 beta-arrestin cells, luminescence, 90 min; 100% = 57 uM dopamine signal; potentiation, % (test concentration not listed); 0.23% of 360,000 active; in the data active means potentiation above about 50%; inconclusive means mostly about 30% to 49%
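PathHunter beta-arrestin assay in DiscoveRx D2 cells. Compounds were added with an EC20 of dopamine (50 nM final) for 90 min at 37 deg C. Luminescence was read 1 h after detection reagent, with 57 uM dopamine as the EC100 control.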
D2 ag-2: D2 dopamine receptor (human) agonism; P14416; HEK293 T-REx D2 cells, calcium flux agonist mode; activation, % at 2 µM; 0.53% of 340,000 active;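 active means activation over 3 SD above normal in the single-dose calcium agonist read, cut at about 30% in these data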
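Tetracycline-induced HEK293 Trex cells with D2 receptor force-coupled to calcium signaling, plated overnight at 30 C and loaded with no-wash calcium dye. Calcium flux read kinetically for 180 s after compound addition; responses flag agonists.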
D3 ag: D3 receptor agonism confirmed, beta-arrestin readout; Potency, µM (top dose mostly 76.9 µM), actives largely listed as activators; AID 720506; shares compounds with D2 ag-2; DiscoveRx D3 beta-arrestin cells, luminescence, 90 min; 4% of 2,300 active; further: nearly all actives have a fitted effect of over 70% in size
Target sequence (P35462 whole entry, looked up): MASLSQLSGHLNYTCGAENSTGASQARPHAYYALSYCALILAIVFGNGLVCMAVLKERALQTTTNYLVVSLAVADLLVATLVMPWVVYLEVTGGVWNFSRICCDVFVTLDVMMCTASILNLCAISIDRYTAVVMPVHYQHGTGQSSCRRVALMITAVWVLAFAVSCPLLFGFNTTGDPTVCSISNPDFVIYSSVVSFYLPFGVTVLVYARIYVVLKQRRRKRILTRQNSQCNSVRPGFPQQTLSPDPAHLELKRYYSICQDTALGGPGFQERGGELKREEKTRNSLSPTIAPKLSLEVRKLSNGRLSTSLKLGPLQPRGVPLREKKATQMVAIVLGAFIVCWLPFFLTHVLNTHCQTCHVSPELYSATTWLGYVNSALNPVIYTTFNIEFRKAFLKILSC
D2 ag-3: activates human D2 dopamine receptor in D3 counterscreen; shares compounds with D2 ag-2; DiscoveRx PathHunter D2 beta-arrestin, luminescence, 90 min; response scale: percent relative to full dopamine signal; Potency, µM (doses to about 76.9 µM), actives largely listed as activators; 5.9% of 2,300 active; further: nearly all actives have a fitted effect of over 70% in size
Of the large screens only hits and unclear results are named; the others gave an inactive call (follow-up assays come after a bar, where shown). Unless noted, the call rests on the fitted dose curve; in most records, active means well fitted activation curve with a large enough effect; inconclusive means small, poorly fitted or top-dose-only effect; inactive means flat fitted curve, though single readings scatter.

CCOc1ccc(Br)cc1S(=O)(=O)NC1CC(C)(C)NC(C)(C)C1	none | D3 ag inactive | D2 ag-3 inactive
CCOC(=O)C1CCCN(C(=O)Cn2nc(C)c3c(C)n(-c4ccccc4)nc3c2=O)C1 (stereo unspecified)	none | D3 ag inactive | D2 ag-3 inactive
O=C(N1CCN(c2ccccc2)CC1)C(F)(F)C(F)(F)F	none | D3 ag inactive | D2 ag-3 inactive
Fc1ccc(NC(=S)N2CCCC(c3ccccc3)=N2)cc1	none | D3 ag inactive | D2 ag-3 inactive
COC(=O)C1CCN(Cc2cn(-c3ccccc3)nc2-c2ccc3c(c2)OCO3)CC1	D2 antag 82, D2 ag-2 41 | D3 ag inactive | D2 ag-3 inactive
O=C(NC1CCCCC1)c1cc(C2CC2)nn1-c1ccccc1	none (no result: D2 PAM-1, D2 antag, D2 ag-2) | D3 ag inactive | D2 ag-3 inactive
CCN1CCN(C(=O)c2ccc(Sc3ccccc3Cl)c([N+](=O)[O-])c2)CC1	none
Cn1c(=O)c(Oc2ccc(F)cc2)c(O)c2ccccc21	D2 ag-2 50 | D3 ag inactive | D2 ag-3 inactive
CC(=O)c1ccc(N2CCN(c3ncnc4c3nc3n4CCCC3)CC2)cc1	none (no result: D2 antag, D2 ag-1, D2 PAM-2)
O=c1c2cccnc2[nH]c(=S)n1CCCN1CCN(c2ccc(F)cc2)CC1	D2 antag 101, D2 ag-2 54 | D3 ag inactive | D2 ag-3 inactive
Cc1ccc(C)c(NS(=O)(=O)c2ccc(OCC(=O)N3CCCC3)cc2)c1	none
OC(CNCc1ccccc1)Cn1ccc2ccccc21 (stereo unspecified)	none
CCOc1ccc(-c2nc(Cn3c(=O)cc(-c4ccccc4)c4c(C)nn(C)c43)c(C)o2)cc1OC	none (no result: D2 PAM-1, D2 antag, D2 ag-1, D2 PAM-2)
COc1ccccc1C(=O)N(Cc1nc(-c2ccc(Cl)cc2)no1)C(C)C	D2 ag-2 51 | D3 ag inactive | D2 ag-3 inactive
COc1cc(C(=O)OCc2cccc(OC)c2OC)ccc1OCC(=O)N1CCOCC1	none | D3 ag inactive | D2 ag-3 inactive
Cc1cc(C)c(NC(=O)CCn2c(=O)c3cccn3c3ccccc32)c(C)c1	none (no result: D2 antag, D2 ag-1, D2 PAM-2)
C#CCNC(=O)C1=C[C@@H](c2ccc(C#C)cc2)[C@H](CCCO)[C@@H](OCC)O1	D2 antag 31.9 | D3 ag inactive | D2 ag-3 inactive
COc1ccccc1C(=O)NCC(=O)N/N=C/c1cn[nH]c1-c1ccccc1	D2 ag-2 67 | D3 ag inactive | D2 ag-3 inactive
CC(C)CNC(=O)CN(C1CCCCC1)S(=O)(=O)c1ccccc1	none | D3 ag inactive | D2 ag-3 inactive
O=C(Nc1ccc(Cl)cc1)C1CCN(S(=O)(=O)c2ccc(Br)s2)CC1	none (no result: D2 antag, D2 ag-1, D2 PAM-2)
CN(CCCNC(=O)C1CCC(=O)N1Cc1ccccc1Cl)c1ccccc1 (stereo unspecified)	none
CC1(C)CC(=O)C=C(c2ccc3ccccc3c2)C1	none (no result: D2 antag, D2 ag-2) | D3 ag inactive | D2 ag-3 inactive
CCOC(=O)c1oc2c(c1C)C(=O)CCC2	none | D3 ag inactive | D2 ag-3 inactive
Cc1nc2sc(C(c3ccccc3)N3CCN(C(=O)c4ccco4)CC3)c(O)n2n1 (stereo unspecified)	D2 ag-2 62.4 | D3 ag inactive | D2 ag-3 inactive
Cc1ccc(N2C(N)=C(C#N)C3(C(=O)N(C)c4ccccc43)C3=C2CC(C)(C)CC3=O)cc1Cl (stereo unspecified)	none
Cc1cc(Cl)ccc1OCC(=O)N(Cc1sccc1C)C1CCS(=O)(=O)C1 (stereo unspecified)	none (no result: D2 antag, D2 ag-1, D2 PAM-2)
O=C(c1ccccc1)c1ccc(O)cc1O	none
CN(C)CCCNCCCNC(=O)c1ccccn1	none
Oc1ccc(N2CCN(Cc3ccc(OCCCN4CCCCC4)cc3)CC2)cc1	D2 antag 91, D2 ag-1 47, D2 ag-2 72 | D3 ag inconclusive | D2 ag-3 4.5µM
Cc1ccc(S(=O)(=O)N2CCOC2CNC(=O)C(=O)NCc2ccc3c(c2)OCO3)cc1 (stereo unspecified)	D2 antag 66.0 | D3 ag inactive | D2 ag-3 inactive
CCOC(=O)c1scc(-c2ccc(C)cc2)c1S(=O)(=O)Nc1ccc(OC)c(Cl)c1	none (no result: D2 antag, D2 ag-1, D2 PAM-2)
O=C(O)CCCNC(=O)/C=C/c1ccco1	none
O=C(COc1ccc(S(=O)(=O)NC2CCCCC2)cc1Cl)NCC1CCCO1 (stereo unspecified)	none
CCN(CC(=O)Nc1c(F)cccc1F)C(=O)Cc1c(C)nc2ccccc2c1C	none
CCCn1c2ccccc2c2cnn(CC(=O)OC)c(=O)c21	D2 ag-2 41.1 | D3 ag inactive | D2 ag-3 inactive
Cc1nc(-c2ccc(Cl)cc2)sc1C1(C)CC(c2cccc(Cl)c2)=NO1 (stereo unspecified)	none
CCC(=O)Nc1ccc2c(c1)nc(CCN1CCN(c3ccccc3)CC1)n2C	D2 ag-2 62 | D3 ag inactive | D2 ag-3 inactive
C=Cc1ccc(Cn2c(C(=O)O)c(CNC3CCCCC3)c3ccc(OC)cc32)cc1	none (no result: D2 antag, D2 ag-1, D2 PAM-2)
CCN1C(=O)CSc2ccc(C(=O)NCc3ccccc3)cc21	none
Cc1ccc(CN2CCN(C(=O)c3ccco3)CC2)cc1	D2 antag 82.5, D2 ag-1 69.8, D2 PAM-2 55.5, D2 ag-2 66.1 | D3 ag inconclusive | D2 ag-3 4.47µM
Cc1cc(N2CCOCC2)nc(N)n1	D2 ag-2 41 | D3 ag inactive | D2 ag-3 inactive
COc1ccc(C2=C(C)C(=NCCCN3CCN(c4cc(C)ccc4C)CC3)NS2(=O)=O)cc1	none (no result: D2 antag, D2 ag-1, D2 PAM-2)
COc1cc(N)c(Cl)cc1C(=O)OCC(=O)NCc1cccs1	none (no result: D2 PAM-1, D2 antag, D2 ag-2)
O=C(Nc1cccnc1N1CCOCC1)c1cc2ccccc2oc1=O	none
COc1ccccc1NC(=O)c1cc([N+](=O)[O-])ccc1NCCN1C(=O)CCC1=O	D2 ag-2 47 | D3 ag inactive | D2 ag-3 inactive
Cc1ccc(NC(=O)N(C2=NCC(C)S2)c2ccccc2)cc1 (stereo unspecified)	none (no result: D2 PAM-1, D2 antag, D2 ag-2)
CN(C(=O)c1ccccc1C(=O)OCC(=O)c1ccc(F)cc1)c1ccccc1	none | D3 ag inactive | D2 ag-3 inactive
O=C(NCCN1CCN(c2ccccc2)CC1)Nc1ccccc1Cl	D2 antag 35, D2 ag-2 64 | D3 ag inconclusive | D2 ag-3 inactive
O=C(C1CCN(c2ncnc3c2nc2n3CCCCC2)CC1)N1CCN(c2ccccc2F)CC1	none | D3 ag inconclusive | D2 ag-3 inactive

From PubChem BioAssay
